Source: PubChem BioAssay AID1159580 (chemical genetic matrix, 2015)
About 2,000 (36%) of roughly 5,500 compounds were called active. Another 18% or so got no clear call; they are omitted. Rule as the data show it: active = normalized growth mostly below about 0.91 (no sharp cut-off); inconclusive = no clear call, values can overlap the other calls; inactive = mostly above about 0.92. The list shows a part of the results.

Experiment: chemical genetic growth profiling, strain panel (AID 1159580);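 also: tested at 20 µM; growth read once vehicle control cultures reached saturation at 30 °C; 1 = growth at the plate median or of vehicle wells; lower values mean less growth of the strain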
Details: growth OD

Measured: normalized growth

O=C(Nc1ccccc1)Nc1ccccc1
active: S. cerevisiae deletion strains, locus YLR039C, strain RIC1, hits give low values 1.38 [resistant]
inactive: S. cerevisiae deletion strains, locus YKL009W, strain mrt4, hits give low values 0.956 | S. cerevisiae deletion strains, locus YKL068W, hits give low values 0.975 | S. cerevisiae deletion strains, locus YKL085W, strain MDH1 (second series), hits give low values 0.979 | S. cerevisiae deletion strains, locus YKL085W, strain MDH1, hits give low values 0.979 | S. cerevisiae deletion strains, locus YKL160W, strain elf1, hits give low values 0.95 | S. cerevisiae deletion strains, locus YKR001C, strain vps1, hits give low values 0.97 | S. cerevisiae deletion strains, locus YKR026C, strain gcn3, hits give low values 0.967 | S. cerevisiae deletion strains, locus YKR091W, strain srl3, hits give low values 0.962 | S. cerevisiae deletion strains, locus YLL001W, strain dnm1, hits give low values 0.982 | S. cerevisiae deletion strains, locus YLL026W, hits give low values 0.958 | S. cerevisiae deletion strains, locus YLL041C, strain sdh2, hits give low values 0.982 | S. cerevisiae deletion strains, locus YLR027C, strain aat2, hits give low values 0.944 | S. cerevisiae deletion strains, locus YLR058C, strain SHM2, hits give low values 0.99 | S. cerevisiae deletion strains, locus YLR102C, strain apc9, hits give low values 0.98 | S. cerevisiae deletion strains, locus YLR113W, strain HOG1, hits give low values 1.01 | S. cerevisiae deletion strains, locus YLR221C, strain rsa3, hits give low values 0.957 | S. cerevisiae deletion strains, locus YLR258W, strain gsy2, hits give low values 0.974 | S. cerevisiae deletion strains, locus YLR262C, strain YPT6 (second series), hits give low values 0.96 | S. cerevisiae deletion strains, locus YLR262C, strain YPT6, hits give low values 1.34 | S. cerevisiae deletion strains, locus YLR268W, strain sec22, hits give low values 0.989 | S. cerevisiae deletion strains, locus YLR320W, strain mms22, hits give low values 0.99 | S. cerevisiae deletion strains, locus YLR342W, strain FKS1 (second series), hits give low values 0.991 | S. cerevisiae deletion strains, locus YLR342W, strain FKS1, hits give low values 0.972 | S. cerevisiae deletion strains, locus YLR357W, strain rsc2, hits give low values 0.96 | S. cerevisiae deletion strains, locus YLR370C, strain arc18, hits give low values 0.932 | S. cerevisiae deletion strains, locus YLR371W, strain rom2, hits give low values 0.944 | S. cerevisiae deletion strains, locus YLR384C, strain iki3, hits give low values 0.967 | S. cerevisiae deletion strains, locus YLR418C, strain cdc73, hits give low values 1.06 | S. cerevisiae deletion strains, locus YML016C, strain PPZ1, hits give low values 0.991 | S. cerevisiae deletion strains, locus YML032C, strain rad52, hits give low values 0.98 | S. cerevisiae deletion strains, locus YML120C, strain ndi1, hits give low values 0.98 | S. cerevisiae deletion strains, locus YML124C, strain tub3, hits give low values 0.971 | S. cerevisiae deletion strains, locus YMR058W, strain fet3, hits give low values 0.946 | S. cerevisiae deletion strains, locus YMR078C, strain ctf18, hits give low values 0.981 | S. cerevisiae deletion strains, locus YMR125W, strain sto1, hits give low values 0.949 | S. cerevisiae deletion strains, locus YMR129W, hits give low values 0.959 | S. cerevisiae deletion strains, locus YMR205C, strain PFK2, hits give low values 0.984 | S. cerevisiae deletion strains, locus YMR223W, strain ubp8, hits give low values 0.976 | S. cerevisiae deletion strains, locus YMR231W, strain pep5, hits give low values 0.99 | S. cerevisiae deletion strains, locus YMR263W, strain SAP30, hits give low values 1 | S. cerevisiae deletion strains, locus YMR307W, strain GAS1, hits give low values 1.34 | S. cerevisiae deletion strains, locus YNL067W, strain RPL9B, hits give low values 0.996 | S. cerevisiae deletion strains, locus YNL071W, strain lat1, hits give low values 0.965 | S. cerevisiae deletion strains, locus YNL128W, strain TEP1, hits give low values 1 | S. cerevisiae deletion strains, locus YNL183C, strain NPR1, hits give low values 0.949 | S. cerevisiae deletion strains, locus YNL209W, strain ssb2, hits give low values 0.966 | S. cerevisiae deletion strains, locus YNL233W, strain BNI4, hits give low values 1.05 | S. cerevisiae deletion strains, locus YNL248C, strain rpa49, hits give low values 0.921 | S. cerevisiae deletion strains, locus YNL250W, strain rad50, hits give low values 0.973 | S. cerevisiae deletion strains, locus YNL271C, strain bni1, hits give low values 0.978 | S. cerevisiae deletion strains, locus YNL298W, strain CLA4, hits give low values 1.02 | S. cerevisiae deletion strains, locus YNL307C, strain MCK1, hits give low values 0.985 | S. cerevisiae deletion strains, locus YNL322C, strain KRE1 (second series), hits give low values 0.965 | S. cerevisiae deletion strains, locus YNR049C, strain mso1, hits give low values 0.95 | S. cerevisiae deletion strains, locus YNR052C, strain pop2, hits give low values 0.993 | S. cerevisiae deletion strains, locus YOL012C, strain htz1 0.934 | S. cerevisiae deletion strains, locus YOL147C, strain pex11, hits give low values 0.978 | S. cerevisiae deletion strains, locus YOR001W, strain rrp6, hits give low values 0.957 | S. cerevisiae deletion strains, locus YOR061W, strain CKA2, hits give low values 1.02 | S. cerevisiae deletion strains, locus YOR069W, strain VPS5, hits give low values 1 | S. cerevisiae deletion strains, locus YOR070C, strain gyp1, hits give low values 0.977 | S. cerevisiae deletion strains, locus YOR080W, strain dia2, hits give low values 0.963 | S. cerevisiae deletion strains, locus YOR083W, strain WHI5, hits give low values 0.959 | S. cerevisiae deletion strains, locus YOR106W, strain vam3, hits give low values 0.902 | S. cerevisiae deletion strains, locus YOR136W, strain idh2, hits give low values 0.996 | S. cerevisiae deletion strains, locus YOR144C, strain elg1, hits give low values 0.97 | S. cerevisiae deletion strains, locus YOR184W, strain ser1, hits give low values 1.03 | S. cerevisiae deletion strains, locus YOR231W, strain MKK1, hits give low values 1.01 | S. cerevisiae deletion strains, locus YOR265W, strain rbl2, hits give low values 0.964 | S. cerevisiae deletion strains, locus YOR270C, strain vph1, hits give low values 0.875 | S. cerevisiae deletion strains, locus YOR290C, strain snf2, hits give low values 0.907 | S. cerevisiae deletion strains, locus YOR316C, strain cot1, hits give low values 0.989 | S. cerevisiae deletion strains, locus YPL051W, strain arl3, hits give low values 0.928 | S. cerevisiae deletion strains, locus YPL055C, strain LGE1, hits give low values 1.17 | S. cerevisiae deletion strains, locus YPL078C, strain atp4, hits give low values 0.923 | S. cerevisiae deletion strains, locus YPL106C, strain sse1, hits give low values 0.932 | S. cerevisiae deletion strains, locus YPL240C, strain hsp82, hits give low values 0.967 | S. cerevisiae deletion strains, locus YPL241C, strain CIN2, hits give low values 0.998 | S. cerevisiae deletion strains, locus YPL256C, strain CLN2, hits give low values 0.985 | S. cerevisiae deletion strains, locus YPR119W, strain clb2, hits give low values 0.966 | S. cerevisiae deletion strains, locus YPR141C, strain kar3, hits give low values 0.975 | S. cerevisiae deletion strains, locus YPR163C, strain tif3, hits give low values 0.987 | S. cerevisiae deletion strains, locus YPR167C, strain met16, hits give low values 0.984 | S. cerevisiae deletion strains, strain wtn01, hits give low values 0.996 | S. cerevisiae strains, strain wild type, hits give low values 1.07
